In PubChem BioAssay (EPA / NIEHS):
The source made the active and inactive calls. The calls were made as follows: active = hit-call score of the fitted dose curve at least 0.9, where 1 is the maximum; inactive = score below 0.9.

assay: CEETOX_H295R_ESTRONE: CeeTox H295R High-throughput Steroidogenesis Assay for Estrone (AID 2283441); settings: actives raise or lower the signal;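 also: estrone secreted into medium measured by LC-MS/MS after dansyl derivatization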;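 as to AC50: human adrenal H295R cells prestimulated with forskolin for two days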
Procedure: CEETOX_H295R is a cell-based, multiplexed-readout assay that uses H295R, a human adrenal gland cell line, with measurements taken at 48 hours after chemical dosing in a 96-well plate.CEETOX_H295R_ESTRONE is one of 23 assay component(s) measured or calculated from the CEETOX_H295R assay. It is designed to make measurements of hormone induction, a form of inducible reporter, as detected with absorbance signals by HPLC-MS-MS technology.Data from the assay component CEETOX_H295R_ESTRONE was analyzed into 1 assay endpoint. This assay endpoint, CEETOX_H295R_ESTRONE, was analyzed with bidirectional fitting relative to DMSO as the negative control and baseline of activity. Using a type of inducible reporter, gain or loss-of-signal activity using HPLC-MS-MS was used to understand synthesis of Estrone in H295R cell line at 48hr of chemical exposure. To generalize the intended target to other relatable targets, this assay endpoint is annotated to the steroid hormone intended target family, where the subfamily is estrogens.
Cell culture and media preparation procedures were conducted in accordance with OECD Test No. 456 guidelines, with minor modifications. H295R cells (ATCC CRL-2128) were expanded for 5 passages and frozen in batches in liquid nitrogen. Prior to the steroidogenesis assay, H295R cells were thawed and passed at least 4 times. The maximum passage was 10. […] After seeding cells into 96-well plates at 50-60% confluency, cells were allowed to adhere overnight. Prior to chemical testing, culture medium was replaced with 175 uL medium containing 10 uM forskolin to stimulate steroidogenesis for 48 hours. Following prestimulation, forskolin medium was replaced with medium containing test chemical solubilized in DMSO (ensuring a final concentration of 0.1% DMSO). Test chemicals were incubated for 48 hours, then the medium was removed and split into 2 vials containing approximately 75uL each, and stored at -80 C prior to hormone analysis. For steroid quantification, media samples were shipped to OpAns, LLC (Durham, NC) on dry ice, and samples were thawed to room temperature prior to liquid-liquid extraction. Steroid hormones were extracted from media samples using methyl tertbutyl ether (MTBE). An extra derivatization with dansyl chloride was included for estrogen (estrone and estradiol) detection only. Steroid hormones were separated by HPLC, eluted using a reverse phase C18 gradient with electrospray positive ionization, followed by quantification by tandem mass spectrometry (MS/MS). Data were acquired on a MassHunter Workstation Acquisition version B03.01 (Agilent Technologies, Inc.) and processed using MassHunter Quantitative Analysis for QQQ. Accuracy was determined for each hormone analyte from 3 standards to determine upper and lower limits of quantification (ULOQ and LLOQ, respectively) using a 7-point standard curve. Precision and accuracy of the extraction and quantification methods were calculated as the percent relative standard deviation (%RSD) of the spiked standards and percent spiked standard recovered, respectively. The goal was to achieve 100% accuracy (i.e., recover all spiked-in standard at quantification with minimal loss during run time) and good precision (i.e., have %RSD <15% to ensure reproducibility). Test medium was removed following chemical exposure, and cell viability was evaluated in the same wells by MTT. MTT procedures were as follows: after removal of test medium, 500 uL of 0.5 mg/ml of 3-[4,5-dimethylthiazol-2-y]2,5-diphenyltetrazoliumbromide solution was added to the cells. Following a 4-hour incubation at 37 C and 5% CO2 to allow formazan-crystal formation, the MTT solution was removed and blue formazan salt crystals were solubilized using 500uL anhydrous isopropanol with shaking for 20 minutes. Absorbance was read at 570 and 650nm using a Packard Fusion microplate reader. Background correction of absorbance units was used to determine percent change relative to controls. […] […]

| Compound | outcome | AC50 |
| --- | --- | --- |
| CNC(=O)/C=C(\C)OP(=O)(OC)OC | inactive | – |
| CCC(C)(C)C(=O)OC1=C(c2ccc(Cl)cc2Cl)C(=O)OC12CCCCC2 | inactive | – |
| O=C(NC(=O)c1c(F)cccc1F)Nc1ccc(OC(F)(F)C(F)OC(F)(F)F)c(Cl)c1 (configuration not stated) | inactive | – |
| Clc1ccccc1-c1nnc(-c2ccccc2Cl)nn1 | inactive | – |
| O=C1c2ccccc2C(=O)N1SC(Cl)(Cl)Cl | inactive | – |
| C#CCN1C(=O)COc2cc(F)c(N3C(=O)C4=C(CCCC4)C3=O)cc21 | inactive | – |
| C[C@H]1[C@H](c2ccc(Cl)cc2)SC(=O)N1C(=O)NC1CCCCC1 | inactive | – |
| O=[N+]([O-])c1c(Cl)c(Cl)c(Cl)c(Cl)c1Cl | inactive | – |
| COP(=S)(OC)Oc1ccc(SC)c(C)c1 | inactive | – |
| COc1nn(CSP(=S)(OC)OC)c(=O)s1 | – | 21.4 µM (active) |
| COP(=S)(OC)Oc1ccc([N+](=O)[O-])cc1 | inactive | – |
| O=[N+]([O-])/N=C1\NCCN1Cc1ccc(Cl)nc1 | inactive | – |
| CC(C)OC(=O)Nc1cccc(Cl)c1 | – | 15.6 µM (active) |
| CNC(=O)CSP(=S)(OC)OC | inactive | – |
| CC(C)(C)C(O)/C(=C\c1ccc(Cl)cc1Cl)n1cncn1 (configuration not stated) | inactive | – |
| CNC(=O)Oc1ccccc1OC(C)C | inactive | – |
| CC(C)N(C(=O)COc1nnc(C(F)(F)F)s1)c1ccc(F)cc1 | inactive | – |
| CCc1ccc(C(=O)NN(C(=O)c2cc(C)cc(C)c2)C(C)(C)C)cc1 | inactive | – |
| N#Cc1c(Cl)c(Cl)c(Cl)c(C#N)c1Cl | inactive | – |
| CNC(=O)Oc1cccc(N=CN(C)C)c1 | inactive | – |
| CC1(C)C(C=C(Cl)Cl)C1C(=O)OC(C#N)c1ccc(F)c(Oc2ccccc2)c1 (configuration not stated) | inactive | – |
| CCC(C)Nc1c([N+](=O)[O-])cc(C(C)(C)C)cc1[N+](=O)[O-] (configuration not stated) | inactive | – |
